Compound activity: PubChem, Sanford-Burnham Center for Chemical Genomics
Sampled rows, rich in hits. Any-hit rate of the full collection: about 3.9%.
TWEAK Fn14 block – TWEAK-Fn14 signaling inhibition; TWEAK-stimulated Fn14 reporter cells, luciferase luminescence, 8 h; inhibition, % at 10 µM; 2% of 360,000 active; in the data active = inhibition above about 50%
HIF-2a block – inhibitors of HIF-2a | 786-0 RCC cells HIF-2a reporter, luciferase luminescence, overnight | inhibition, % at 18.8 µM | 0.72% of 360,000 active | AID 624352;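 active = inhibition of the luminescence signal of 40% or more relative to plate controls, in a single-dose primary screen at 18.75 µM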
TROY NFkB inh – blocks TROY-dependent signaling in reporter cells; Q293 LMP1-TROYcd NF-kB luciferase reporter, 4 h; inhibition, % at 10 µM; 0.98% of 360,000 active; AID 1347056;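 active = compounds whose plate-normalised and pattern-corrected inhibition of the luciferase reporter signal at the single screening dose is 50% or more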
KKLEB tox – reduces viability of KKLEB cystic fibrosis airway cells. KKLEB CF airway cells viability, ATPlite luminescence, overnight; stronger effect = lower value; cells stimulated with P. aeruginosa culture filtrate. activity change (cytotoxicity), % at 5 µM. 0.36% of 360,000 active;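 active = corrected activity change at or below -50% at 5 µM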
Peg3 prom inh-1 – Peg3 promoter activity inhibition. HeLa PEG-Prom luciferase reporter, luminescence, overnight. inhibition, % at 20 µM. 1.7% of 360,000 active. AID 588405;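 active = inhibition of at least 50% at 20 µM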
CF NFkB inh – blocks PAF-induced NF-kB reporter in cystic fibrosis cells; 0.86% of 360,000 active; KKLEB NF-kB-GFP reporter, GFP fluorescence overnight; inhibition, % at 5 µM;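 active = at least 50% inhibition at 5 µM, scaled per plate between neutral and stimulator controls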;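 note: PAF is a Pseudomonas aeruginosa culture filtrate used as stimulus; plate controls were PAF-stimulated DMSO wells for no effect and unstimulated DMSO wells for full effect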
Peg3 prom inh-2 – Peg3 promoter inhibition confirmation; 84% of 1,300 active; inhibition, % at 20 µM; shares compounds with Peg3 prom inh-1; HeLa PEG-Prom luciferase reporter, luminescence, overnight;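 active = at 20 µM dose, 40% or more inhibition averaged across four replicates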
Mdm2-MdmX confirm – confirmation of inhibitors of human Mdm2/MdmX interaction, set 2; shares compounds with HIF-2a block; SaOS-2 split-luciferase Mdm2/MdmX complementation, luminescence; inhibition, % at 8 µM; 99% of 740 active;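 active = mean inhibition of the luminescence signal across two replicates at or above 26 percent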
HIF-2a conf – confirmation of HIF-2a inhibitors; AID 651580; 56% of 1,800 active; 786-0 RCC cells, HIF-2a luciferase reporter luminescence, overnight; inhibition, % at 18.8 µM; shares compounds with HIF-2a block;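 active = mean inhibition across four replicates of at least 40 percent at the single tested concentration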
HIF-1a cs – inhibits HIF-1a reporter, a counter-screen for HIF-2a inhibitors | shares compounds with HIF-2a block | MiaPaCa-2 HIF-1a luciferase reporter, desferoxamine, overnight | inhibition, % at 18.8 µM | 72% of 1,800 active;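 active = mean inhibition of the reporter signal across four replicates at the single tested dose of 50% or more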
* marks the source's active call; other numbers are inactive results; . = no result given.

SMILES	TWEAK Fn14 block	HIF-2a block	TROY NFkB inh	KKLEB tox	Peg3 prom inh-1	CF NFkB inh	Peg3 prom inh-2	HIF-2a conf	HIF-1a cs	others
Cc1cc(Br)c(NC(=O)C(C)Sc2nnnn2C)c(Br)c1 (stereo unspecified)	-11.8	8.9	-16.6	-4.9	3.8	-8.2	.	.	.
O=C(O)CN=CC1=C(O)CC(c2ccccc2)CC1=O (stereo unspecified)	1.2	25.6	49.6	-1.5	20.3	-6.7	.	.	.
COc1cccc2nc3c(C(=O)NCCN(C)C)cccc3cc12	-74.4	43.0*	-92.8	0.4	98.9*	-117.0	97.2*	31.3	104.7*
COCCCOc1cc(NCc2ccccc2)c2ncn(C(C)C)c2c1	-23.1	17.8	-8.1	2.3	26.4	-14.2	.	.	.
CC(OC(=O)c1ccc(NC(=O)CC#N)cc1)C(=O)Nc1nc(-c2ccccc2)cs1 (stereo unspecified)	28.2	-158.5	34.7	15.7	-141.4	-23.1	.	.	.
Cc1ccc(/C=C2\SC(=S)N(CCCC(=O)Nc3ccccn3)C2=O)cc1	79.4*	84.2*	67.7*	0.6	53.2*	16.1	74.6*	.	.	Mdm2-MdmX confirm=93.5*
O=C(O)c1ccc2nc(-c3ccccc3)sc2c1	78.6*	78.5*	-11.6	1.8	86.8*	14.5	45.9*	61.6*	16.4
COc1cc(C(=O)/C=C/c2cccnc2)c([N+](=O)[O-])cc1OC	35.8	89.5*	16.4	-12.2	69.0*	45.9	96.0*	73.3*	96.3*
COc1ccc(C(=O)Nc2nc3ccccc3s2)c(OC)c1	105.1*	92.2*	85.2*	-87.8*	106.7*	0.5	98.6*	.	.	Mdm2-MdmX confirm=96.9*
CCCC(=O)NC(c1ccc(Cl)cc1)c1ccc2cccnc2c1O (stereo unspecified)	1.0	25.1	17.4	-0.1	57.4*	-26.9	64.7*	.	.	Mdm2-MdmX confirm=92.2*
COC(=O)C1=C(C)N(Cc2ccc(OC)cc2)C(=O)/C1=C\c1ccco1	-1.1	15.0	-7.7	1.6	13.3	-6.6	.	.	.
CCc1ccc(-c2cc3c(=O)n(CC(=O)NCCCN4CCC(Cc5ccccc5)CC4)nc(C)n3n2)cc1	-30.9	-47.9	-11.7	-10.4	99.7*	31.9	98.2*	.	.	Mdm2-MdmX confirm=103.2*
N#C/C(=C\c1ccc(O)c(O)c1)C(=O)N1CCCC1	-34.5	17.4	-5.2	-2.2	4.8	-5.4	.	.	.
COc1cccc(N2CCN(c3ccc4nnc(CCC(=O)Nc5ccccc5OC)n4n3)CC2)c1	17.5	17.4	-5.6	-7.3	24.5	2.0	.	.	.
CCOC(=O)c1c(SCCN2CCCCC2)n(-c2ccccc2)c(=S)n(-c2ccccc2)c1=O	18.5	87.4*	16.8	-7.9	108.1*	7.0	99.0*	67.7*	100.6*
CC(=O)OCC(=O)C1=CCC2C3CCC4=CC(=O)C=CC4(C)C3(F)C(OC(C)=O)CC12C (stereo unspecified)	28.8	21.0	-10.7	-3.5	20.4	36.5	.	.	.
COc1ccc(CNC(=O)c2cc3cccc(OC)c3oc2=N)cc1	2.9	9.2	-2.1	-20.2	11.0	-20.9	.	.	.
O=C(O)CSc1ncnc2sc3c(c12)CCCC3	23.3	3.3	34.5	-2.4	-3.5	35.9	.	.	.
Cc1ccc2nc(-c3ccc4c(c3)OCCO4)cn2c1	101.2*	80.1*	78.0*	-85.2*	90.8*	-25.8	93.4*	.	.	Mdm2-MdmX confirm=93.5*
CCN(Cc1ccccc1)C(=O)CN1C(=O)NC2(CC(C)CC(C)(C)C2)C1=O (stereo unspecified)	25.6	17.7	18.1	1.0	2.7	7.3	.	.	.
